This note sets out measurements from PubChem BioAssay AID488835 (Broad Institute, 2010).

SMILES strings stand for the structures. About 140 (10%) of roughly 1,400 compounds were called active.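 How the source made its calls: active means Half-maximal inhibitory dose from the fit at or below ten times the top valid tested dose; inconclusive means Invalid fit, or flat curve showing 30 to 70% inhibition; inactive means the rest.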 A selection follows. Measured potencies and affinities stand elsewhere.

The target of this test is Lysine-specific demethylase 4C (Homo sapiens) (UniProt Q9H3R0). The test can be described thus: inhibition of JMJD2C H3K9me3 demethylation – biochemical, DELFIA europium, cherry-picked samples, dose response (AID 488835).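 Further: signal is the H3K9me2 demethylation product detected by a dimethyl-specific antibody.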 The following applies: GST-JMJD2C(1-420); series mostly up to 6 µM.
Sequence of Lysine-specific demethylase 4C (Homo sapiens) (Q9H3R0 1-420 limits assumed): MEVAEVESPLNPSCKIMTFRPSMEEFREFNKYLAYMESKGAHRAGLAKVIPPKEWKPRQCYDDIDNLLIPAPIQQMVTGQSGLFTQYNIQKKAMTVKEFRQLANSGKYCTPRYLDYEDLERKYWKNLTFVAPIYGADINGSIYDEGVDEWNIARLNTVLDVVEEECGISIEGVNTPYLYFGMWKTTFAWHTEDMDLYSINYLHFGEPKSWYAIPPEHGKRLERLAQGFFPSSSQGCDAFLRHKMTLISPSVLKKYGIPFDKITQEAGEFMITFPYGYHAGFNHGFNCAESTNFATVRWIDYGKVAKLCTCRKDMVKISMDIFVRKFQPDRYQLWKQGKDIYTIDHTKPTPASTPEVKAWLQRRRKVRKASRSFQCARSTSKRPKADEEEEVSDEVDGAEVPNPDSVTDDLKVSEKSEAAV
As to `CCCCC(=O)NC(NC(=S)N1CCOCC1)C(Cl)(Cl)Cl` (stereo not given), the compound was classed as inactive. The same measure for `CC(C)(C)n1nc2c(c1NC(=O)c1ccc(Br)o1)CS(=O)C2` (stereo not given): “inactive”. To `O=C(Nc1ccc(-c2nc3ncccc3o2)cc1)c1ccc(Br)o1` belongs “inactive”. To `COc1ccc(S(=O)(=O)Nc2ccc3c(c2)C(=O)N([C@H](C)CO)C[C@H](C)[C@@H](CN(C)S(=O)(=O)c2c(C)noc2C)O3)cc1` belongs “inactive”; to `COC(=O)CN1C(=O)[C@H]2[C@@H](/C=C/c3ccccc3)N3C(=O)CN(Cc4ccccn4)C(=O)[C@@]3(Cc3ccccc3)[C@H]2C1=O`, “inactive”. In the case of `COC(=O)c1ccc(/C=C/c2c(-c3ccc(OC)cc3)sc3ccccc23)cc1`, the outcome was inactive.

As to `COc1ccc2c(C(=O)CN3CCN(c4ccccc4)CC3)c[nH]c2c1`, the outcome was inactive. The same measure for `Cc1noc(C)c1C(=O)Nc1ccc2ccccc2c1`: “inactive”. To `Cc1noc(C)c1NC(=O)N(C)C[C@H]1Oc2ccc(NC(=O)CCC(F)(F)F)cc2C(=O)N([C@H](C)CO)C[C@@H]1C` belongs “inactive”; to `Fc1ccccc1OCCCCn1cncn1`, “inactive”. With `CC(C)=CCN1CCN(Cc2cn[nH]c2C2CCCCC2)CC1CCO` (stereo not given), the result was inactive. To `O=C(C[C@H]1C/C=C/CC[C@@H](Cc2ccc(F)cc2)C(=O)O[C@@H](c2ccccc2)CNC1=O)NCCO` belongs “inactive”. Regarding `CCOC(=O)C1CCN(S(=O)(=O)c2cc3c4c(c2)C(C)C(=O)N4CCC3)CC1` (stereo not given), the outcome was inactive.

Take `CCn1nc(C(=O)NNC(=O)COc2ccc(OC)cc2)c2ccccc2c1=O`: the compound was classed as inactive.

As for `COc1ccc(NC(=O)NCCCCc2ccccc2)c(OC)c1`, the compound was called inactive. The same measure for `O=c1nc(SCc2cccc(C(F)(F)F)c2)nc2ccccn12`: “inactive”; for `Cc1cccc(NC(=S)N(CCN2CCOCC2)Cc2cc3cc4c(cc3[nH]c2=O)OCO4)c1`: “inactive”. For `CCCCn1c(=O)[nH]c(=O)c2c1nc(-c1cc(Cl)c(OC)c(OC)c1)n2C`, the outcome was inactive.

As for `CNc1nc2c(c(=O)[nH]c(=O)n2C)n1CCCc1ccccc1`, the compound was called inactive. To `CCOC(=O)Cn1nc(C)c2c1CCCC2=O` belongs “inactive”; to `CCC(NS(=O)(=O)c1cccs1)c1ccc(C)cc1` (stereo not given), “inactive”.

On to `O=S1(=O)CCC(N=Nc2c(O)n(Cc3ccccc3)c3ccccc23)C1` (stereo not given), for which the result was inactive. The same measure for `Cc1ccccc1Cn1c2ccccc2c2cn[nH]c(=O)c21`: “inactive”; for `C[C@H](N)c1nnc(SCC(=O)N(C)C)o1`: “inactive”; for `COc1ccc(CCNC(=O)CSCc2n[nH]c(=O)[nH]2)cc1OC`: “inactive”. Regarding `CCOc1ccccc1Nc1ncnc2ccccc12`, the call was inactive. Regarding `CCOC(=O)c1csc(N/N=C2\CCc3ccccc32)n1`, the outcome was inactive. The same measure for `COc1ccc(/C=N/N=C2\CC3CCC2(C)C3(C)C)cc1O` (stereo not given): “inactive”; for `Cc1cc(C)c(NC(=O)CS(=O)CC(=O)Nc2ccc(F)cc2F)c(C)c1` (stereo not given): “inactive”. Regarding `Cc1cccc2c1-c1sc(C(=O)Nc3cccc([N+](=O)[O-])c3C)cc1CO2`, the compound was classed as inactive.

Take `Fc1cccc(F)c1/C=N/N1CCOCC1`: the outcome was inactive.

`COc1cccc(CSc2nnc(C(F)(F)F)n2Cc2ccc(F)cc2)c1`: the compound was called inactive. The same measure for `O=C1CCCC2=C1C(c1ccc(OS(=O)(=O)c3ccc(Cl)cc3)cc1)C1=C(CCCC1=O)O2`: “inactive”. Take `O=C1c2ccc([N+](=O)[O-])cc2C(=O)N1Cc1cccnc1`: the outcome was inactive. To `COc1ccc(CCNC(=O)c2ccc(N3CCCCS3(=O)=O)cc2)cc1OC` belongs “inactive”. To `O=C(NCCCN1CCCC1=O)c1cc(-c2cccnc2)nc2ccc(Cl)cc12` belongs “inactive”; to `CCCC(=O)NC(c1cccs1)c1cc(Cl)c2cccnc2c1O` (stereo not given), “inactive”. The same measure for `COc1ccc(CN2CCNC(=O)C2CC(=O)NCc2csc(C(C)C)n2)c(OC)c1` (stereo not given): “inactive”; for `Cc1ccc(C2=[N+]([O-])C(C)(C)CC2)cc1`: “inactive”; for `O=C(/C=C/c1cccs1)NC1CCS(=O)(=O)C1` (stereo not given): “inactive”. Turning to `CCOC(=O)c1c(NC(=O)C2CCCO2)sc2c1CCC2` (stereo not given), the outcome was inactive.

As for `CC(C)(C)NC(=O)C1CCN(C(=O)c2ccc(Br)cc2)CC1`, the outcome was inactive. To `CC1=C(C#N)C(Nc2ccc(C)cn2)(C(F)(F)F)C(=O)N1` (stereo not given) belongs “inactive”; to `Cc1csc(SCC(=O)Nc2ccccc2C)n1`, “inactive”; to `Cc1ccccc1C(=O)Nc1ccccc1C(=O)NC1CC1`, “inactive”. The same measure for `N/C(=N\NC(=O)c1ccc(Cl)cc1)c1cnccn1`: “inactive”; for `CCCc1c(NC(=O)Nc2ccc(F)cc2)cnn1-c1ccccc1`: “inactive”; for `CC1CCN(c2ccc3c(c2)S(=O)(=O)c2cccc(C(=O)NC4CC4)c2C3=O)CC1`: “inactive”. The same measure for `CCOC(=O)CCC(=O)NCc1ccc2c(c1)cc(C)n2C`: “inactive”; for `CCN(c1ccc(NC(=O)CCNC(=O)c2ccco2)cc1)C(C)C`: “inactive”. For `Cc1c(C2Nc3ccccc3NC3=C2C(=O)CC(C)(C)C3)cnn1C` (stereo not given), the result was inactive. To `CCOc1cccc(SCc2noc(C(=O)NC(C)C)c2C(=O)O)c1` belongs “inactive”; to `Cc1sc2ncnc(NCCCO)c2c1C`, “inactive”; to `Cc1sc2c(c1C)C(=O)/C(=C\Nc1ccccn1)S(=O)(=O)N2C`, “inactive”. Consider `CCN(C[C@H]1N[C@@](CC)(C(=O)OC)[C@H]2C(=O)N(C)C(=O)[C@@H]12)S(=O)(=O)c1ccc(C(F)(F)F)cc1`, for which the call was inactive. To `CCN(C[C@H]1N[C@@](Cc2ccccc2)(C(=O)OC)[C@H]2C(=O)N(Cc3ccccc3)C(=O)[C@@H]12)S(=O)(=O)c1ccccc1` belongs “inactive”. The same measure for `Cc1ccc(-n2c3nc(=O)[nH]c(=O)c-3cc3c(C)nn(-c4ccccc4)c32)c(C)c1`: “inactive”. For the compound `O=C1CC2C(=O)NCCN2C(=NC(=O)c2ccccc2)N1` (stereo not given), the outcome was inactive. The same measure for `CCSc1nnc(-c2cccc(S(=O)(=O)N(CC)CC)c2)n1Cc1ccccc1`: “inactive”; for `Cc1ccc(-c2csc3nc(C)n(-n4c(C)ccc4C)c(=O)c23)o1`: “inactive”. The same measure for `CN(C)CCOc1ccc(-c2c(-c3ccccc3)sc3ccccc23)cc1`: “inactive”; for `Fc1ccc(-c2csc(Nc3ccccn3)n2)cc1`: “inactive”. To `COc1ccc(OC)c(Nc2nc(-c3cccs3)cs2)c1` belongs “inactive”; to `NC(=O)C1CCN(c2nc(-c3ccc4c(c3)OCCO4)cs2)CC1`, “inactive”.

For `COc1ccc(-c2n[nH]c(=S)n2C2CCCCC2)cc1`, the call was inactive. The same measure for `Cc1nc(-c2ccc(C(=O)N3CCCC3)cc2)cs1`: “inactive”; for `OCC1=C[C@@H](O)[C@@H]2C=CO[C@@H](O[C@@H]3O[C@H](CO)[C@@H](O)[C@H](O)[C@H]3O)[C@H]12`: “inactive”. For `COc1ccc2[nH]c(=O)c(CN(CCCN(C)C)C(=O)Nc3ccc(F)cc3)cc2c1`, the call was inactive. The same measure for `N#Cc1ccc(OCC(=O)Nc2ccccc2NS(=O)(=O)c2cccs2)cc1`: “inactive”.

Turning to `CC(=O)C[C@@H](O)CC(=O)[C@H]1OC(=O)[C@H](C)C/C=C\Cc2ccccc21`, the compound was classed as inactive. For the compound `Cc1cccc(C)c1NC1=NC(=S)N(c2ccc(C(=O)O)cc2)C12CCCCC2`, the compound was called inactive. The same measure for `O=C(COc1ccc(Cl)cc1)NCCCn1ccnc1`: “inactive”; for `O=C(OCCCOC(=O)c1ccc(Br)o1)c1ccc(Br)o1`: “inactive”; for `CN(C)S(=O)(=O)c1ccc(N2CCCC2)c(C(=O)Nc2nc3ccc(F)cc3s2)c1`: “inactive”.

As for `COc1ccc2cc(Br)ccc2c1CC(=O)NCCCN1CCOCC1`, the compound was called inactive. The same measure for `CSCCC(NS(=O)(=O)c1ccc2ccccc2c1)C(=O)O` (stereo not given): “inactive”; for `Cn1c(=O)[nH]c(=O)c2[nH]c(NCCCN3CCOCC3)nc21`: “inactive”; for `CCOC(=O)N1CCN(c2ccc(F)cc2[N+](=O)[O-])CC1`: “inactive”. To `NC(=O)CC(NC(=S)NCc1ccccc1)C(=O)O` (stereo not given) belongs “inactive”. With `O=C(c1ccc2c(c1)OCO2)N1CCCN(C(=O)c2ccc3c(c2)OCO3)CC1`, the call was inactive. On to `COc1ccc(CC(=O)Nc2ccc(/C(C)=N/NC(=O)c3cccc([N+](=O)[O-])c3)cc2)cc1`, for which the compound was called inactive.

On to `O=C(NCC(=O)N1CCCCC1)c1sc2ccccc2c1Cl`, for which the result was inactive.

Take `c1cc2c(cc1C1CCCCC1)c1c3n2CCCNC3CCC1` (stereo not given): the compound was called inactive. The same measure for `COC(=O)c1cc(S(=O)(=O)NCCCN2CCCC2=O)cn1C`: “inactive”.

Regarding `O=[N+]([O-])c1ccc(N2CCN(S(=O)(=O)c3ccc(Cl)cc3)CC2)cc1NCc1cccnc1`, the compound was classed as inactive.

For the compound `C=CCNC(=O)c1ccc(S(=O)(=O)CC)c(Cl)c1Cl`, the result was inactive. To `COC(=O)C1CCN(C(=O)COC(=O)COc2ccc(C#N)cc2)CC1` belongs “inactive”.

Take `COc1cccc(NC(=S)/C(=C(\[O-])c2ccc(C)c([N+](=O)[O-])c2)[n+]2ccccc2)c1`: the call was inactive.

Consider `Cn1nnnc1SCC(=O)NCC(=O)c1ccccc1`, for which the result was inactive. `O=C(CSc1nnc(CNC(=O)c2cccs2)o1)c1ccccc1`: the call was inactive. The same measure for `NCc1nc(-c2ccc(Cl)cc2)no1`: “inactive”; for `CCS(=O)(=O)Nc1ccc(C2=NN(C(=O)c3ccco3)C(c3ccc(C)cc3)C2)cc1` (stereo not given): “inactive”.

For `CC(CN1CCCC1)OC(=O)COc1ccccc1` (stereo not given), the outcome was inactive. The same measure for `COc1ccc(C(=O)NC2CC3CCCC(C2)N3Cc2ccccc2)cc1` (stereo not given): “inactive”; for `CCN(CC)S(=O)(=O)c1ccc(N2CCOCC2)c(NC(=O)c2ccc3c(c2)OCCO3)c1`: “inactive”; for `O=C(NC1CCN(S(=O)(=O)c2ccc(F)cc2)CC1)c1ccc(F)cc1`: “inactive”.

Regarding `Oc1ccccc1N1CCN(C(=S)NCc2ccccc2)CC1`, the outcome was inactive. To `O=C(O)CCNc1ccc2c(c1)OCCO2` belongs “inactive”; to `COc1ccc(S(=O)(=O)Nc2cccc3c2O[C@H](CN(C)Cc2ccc(C(=O)O)cc2)[C@@H](C)CN([C@H](C)CO)C3=O)cc1`, “inactive”; to `CC(C)(C)C1CCc2[nH]c3ccccc3c(=O)c2C1` (stereo not given), “inactive”.

With `Cc1cc(=O)[nH]c(SCC(=O)Nc2ncc(S(=O)(=O)c3ccc([N+](=O)[O-])cc3)s2)n1`, the outcome was inactive. The same measure for `CCn1c(=O)c(C(=O)NCCc2ccc(Cl)cc2)c(O)c2ccccc21`: “inactive”. To `CC1CCCCC12NC(=O)N(CC(=O)NCCc1ccccn1)C2=O` (stereo not given) belongs “inactive”. The same measure for `COc1ccc(NC(=O)Nc2c[nH]c(=O)[nH]c2=O)cc1OC`: “inactive”; for `COc1ccc(C(=O)OCCc2sc[n+](CC(=O)c3ccccc3)c2C)cc1`: “inactive”.
